Screening results as filed in PubChem BioAssay.
Only some compounds are listed: those with a hit (about 3.1% of all), similar ones and a draw of the others.
PAFAH1B2 FP inh = PAFAH1B2 enzyme inhibitors, primary screen, biochemical, fluorescence polarization, human. Platelet-activating factor acetylhydrolase IB subunit alpha2 (Homo sapiens), P68402. recombinant PAFAH1B2, FP-rhodamine activity probe. inhibition, % at 3.39 µM. 1.2% of 340,000 active. AID 492953, 2010;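 active means inhibition above the mean of all tested compounds plus 3 SD, cut at about 24% in these data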;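 further: 0% = enzyme with DMSO and 100% = wells lacking PAFAH1B2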
Target sequence (P68402 whole entry, looked up): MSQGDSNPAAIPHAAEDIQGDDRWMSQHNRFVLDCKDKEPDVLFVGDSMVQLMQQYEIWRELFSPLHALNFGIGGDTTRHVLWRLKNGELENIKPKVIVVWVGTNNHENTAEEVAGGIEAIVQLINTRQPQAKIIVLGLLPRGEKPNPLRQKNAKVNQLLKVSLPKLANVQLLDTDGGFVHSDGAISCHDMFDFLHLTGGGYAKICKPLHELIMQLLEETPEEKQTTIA
PAFAH1B3 inh = PAFAH1B3 enzyme inhibitors, primary screen, biochemical, fluorescence polarization, human; inhibition, % at 3.39 µM; 0.28% of 340,000 active; recombinant PAFAH1B3, FP-rhodamine probe; Platelet-activating factor acetylhydrolase IB subunit alpha1 (Homo sapiens), Q15102;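 active means inhibition above the screen-wide average of all tested compounds plus 3 SD, cut at about 25% in these data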;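 further: 0% = enzyme with DMSO only and 100% = wells lacking PAFAH1B3 protein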
Target sequence (Q15102 whole entry, looked up): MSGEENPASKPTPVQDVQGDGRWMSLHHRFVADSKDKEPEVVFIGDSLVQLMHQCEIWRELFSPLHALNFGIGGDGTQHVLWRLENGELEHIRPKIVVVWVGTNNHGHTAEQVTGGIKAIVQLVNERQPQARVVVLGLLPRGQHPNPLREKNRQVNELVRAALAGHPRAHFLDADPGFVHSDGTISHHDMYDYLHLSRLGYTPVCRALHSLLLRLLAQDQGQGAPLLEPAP
PAFAH2 FP inh = PAFAH2 enzyme inhibitors, primary screen, biochemical, fluorescence polarization, human; Platelet-activating factor acetylhydrolase 2, cytoplasmic (Homo sapiens), Q99487; recombinant PAFAH2, FP-rhodamine activity probe; inhibition, % at 3.39 µM; 0.99% of 340,000 active;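 active means inhibition above the mean over all tested compounds plus 3 SD, cut at about 30% in these data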;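 further: inhibitors block probe labeling of enzyme so polarization drops; 0% = enzyme with DMSO and 100% = wells lacking PAFAH2 protein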
pPAFAH FP inh = pPAFAH enzyme inhibitors, primary screen, biochemical, fluorescence polarization, human; Platelet-activating factor acetylhydrolase (Homo sapiens), Q13093; recombinant pPAFAH, FP-rhodamine probe fluorescence polarization; inhibition, % at 3.39 µM; 1.5% of 330,000 active;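 active means inhibition above the mean inhibition across the screen plus 3 SD, cut at about 25% in these data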;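 further: inhibitors block binding of the rhodamine activity-based probe so polarization drops; 0% = enzyme with DMSO and 100% = wells lacking pPAFAH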
Rin1 Abl inh = inhibitors of Rin1-Abl protein binding, primary screen, biochemical, TR-FRET | inhibition, % at 7.35 µM | 0.4% of 360,000 active | AID 588664, 2011; in the data active means inhibition above about 5%, passing the limit was not always enough
eLon inh = inhibitors of E. coli Lon protease, primary screen, biochemical, fluorescence polarization; 0.42% of 360,000 active; inhibition, % at 7.94 µM; AID 602123, 2011; purified E. coli Lon protease; in the data active means inhibition above about 13%, passing the limit was not always enough;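 further: 0% = enzyme with probe and DMSO and 100% = no enzyme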
* = called active by the depositor.

Cc1ccc(C(=O)N(CC(=O)NC2CCCC2)c2ccccc2Cl)s1 was read as PAFAH1B2 FP inh 6, PAFAH1B3 inh 7, PAFAH2 FP inh 8, pPAFAH FP inh 6, Rin1 Abl inh -1 and eLon inh -8.
For CN(C)c1cccc(C(=O)NNC(=O)/C=C/c2cccs2)c1 the results were PAFAH1B2 FP inh 3, PAFAH1B3 inh 10, PAFAH2 FP inh 7, pPAFAH FP inh -1, Rin1 Abl inh 1 and eLon inh -2.
Screening Cc1cccc(NC(=O)CSc2nc(=O)n(CCN3CCOCC3)c3c2CCCC3)c1C returned PAFAH1B2 FP inh -1, PAFAH1B3 inh 3, PAFAH2 FP inh 3, pPAFAH FP inh 4, Rin1 Abl inh -1 and eLon inh -1.
Cc1ccc(S(=O)(=O)c2ccc(Cl)cc2)cc1S(=O)(=O)N1CCN(C)CC1 was read as PAFAH1B2 FP inh 26*, PAFAH1B3 inh 4, PAFAH2 FP inh -1, pPAFAH FP inh 6, Rin1 Abl inh 1 and eLon inh -4.
For COc1ccc(NS(=O)(=O)c2ccc(OC)c(NC(=O)CCC3CCCC3)c2)cc1 the results were PAFAH1B2 FP inh 1, PAFAH1B3 inh -1, PAFAH2 FP inh -5, pPAFAH FP inh 27*, Rin1 Abl inh -4 and eLon inh 1.
S=c1[nH]nc(-c2ccc(Cl)cc2)n1Cc1ccccc1 was read as PAFAH1B2 FP inh 37*, PAFAH1B3 inh 6, PAFAH2 FP inh -3, pPAFAH FP inh 4, Rin1 Abl inh 1 and eLon inh -3.
`CCN1CCN(c2ncnc3sc(C)c(-c4ccccc4)c23)CC1` gave PAFAH1B2 FP inh 5, PAFAH1B3 inh 1, PAFAH2 FP inh 7, pPAFAH FP inh 1, Rin1 Abl inh -2 and eLon inh 2.
O=C(NCCCN1CCOCC1)c1cc(S(=O)(=O)N2CCCCC2)ccc1Cl was read as Rin1 Abl inh 3 and eLon inh 7.
CCOc1ccc(N(CC(=O)NC2CC2)S(=O)(=O)c2ccc(C)cc2)cc1 was read as PAFAH1B2 FP inh 0, PAFAH1B3 inh 0, PAFAH2 FP inh -6, pPAFAH FP inh -1, Rin1 Abl inh -1 and eLon inh 0.
`Cc1ccc(SCC(=O)OCn2nnc3ccccc3c2=O)cc1C` gave PAFAH1B2 FP inh 6, PAFAH1B3 inh 6, PAFAH2 FP inh -8, pPAFAH FP inh 30*, Rin1 Abl inh -3 and eLon inh 6.
O=C(COc1ccc(S(=O)(=O)NC2CCCCC2)cc1)NCCC1=CCCCC1 was read as PAFAH1B2 FP inh 2, PAFAH1B3 inh -2, PAFAH2 FP inh 7, pPAFAH FP inh 28*, Rin1 Abl inh -1 and eLon inh -19.
CC(=O)NCC(=O)N(c1ccccc1)C1(C(=O)NC2CCCCC2)CCCCC1 was read as PAFAH1B2 FP inh 28*, PAFAH1B3 inh 4, PAFAH2 FP inh -3, pPAFAH FP inh 5, Rin1 Abl inh -1 and eLon inh -3.
`CCOc1ccc(C(=O)NC(=S)N2CCN(c3ccc(C(F)(F)F)cc3[N+](=O)[O-])CC2)cc1` gave PAFAH1B2 FP inh 0, PAFAH1B3 inh -1, PAFAH2 FP inh 5, pPAFAH FP inh 8, Rin1 Abl inh 2 and eLon inh 3.
O=S(=O)(Nc1ccc2c(c1)nc1n2CCN(Cc2ccccc2)C1)c1ccccc1 was read as PAFAH1B2 FP inh 8, PAFAH1B3 inh -8, PAFAH2 FP inh 8, pPAFAH FP inh 26*, Rin1 Abl inh 3 and eLon inh -8.
COc1ccc(S(=O)(=O)Nc2ccc3c(c2)C(=O)N([C@H](C)CO)C[C@H](C)[C@@H](CN(C)S(=O)(=O)c2cccs2)O3)cc1 was read as PAFAH1B2 FP inh 26*, PAFAH1B3 inh 7, PAFAH2 FP inh 8, pPAFAH FP inh 5, Rin1 Abl inh 1 and eLon inh 9.
O=C(O)c1ccc(S(=O)(=O)N(Cc2ccc(F)cc2)C2CCCCC2)cc1 was read as PAFAH1B2 FP inh 26*, PAFAH1B3 inh -2, PAFAH2 FP inh 0, pPAFAH FP inh 3, Rin1 Abl inh 1 and eLon inh -10.
For COc1ccc(Nc2nc(N)c(C(=O)c3ccc(F)cc3)s2)cc1 the results were PAFAH1B2 FP inh 8, PAFAH1B3 inh 8, PAFAH2 FP inh 3, pPAFAH FP inh 31*, Rin1 Abl inh -2 and eLon inh 2.
Screening Cc1ccc(-c2noc(C3CCCN(C(=O)c4ccccc4Br)C3)n2)o1 (stereo unspecified) returned PAFAH1B2 FP inh 16, PAFAH1B3 inh 2, PAFAH2 FP inh -4, pPAFAH FP inh 8, Rin1 Abl inh 4 and eLon inh 3.
`CC(=O)Nc1ccc(S(=O)(=O)N2CCN(C(=O)c3ncoc3-c3ccc(C)cc3)CC2)cc1` gave PAFAH1B2 FP inh 0, PAFAH1B3 inh 5, PAFAH2 FP inh 8, pPAFAH FP inh -4, Rin1 Abl inh -2 and eLon inh 1.
`COc1ccc(CC(=O)Nc2sc3c(c2C(N)=O)CCCC3)cc1` gave PAFAH1B2 FP inh 5, PAFAH1B3 inh 2, PAFAH2 FP inh 5, pPAFAH FP inh 12, Rin1 Abl inh 2 and eLon inh -11.
`Cc1ccc(CNC(=O)Cn2cccc2C(=O)c2ccccc2C)cc1` gave PAFAH1B2 FP inh 27*, PAFAH1B3 inh 7, PAFAH2 FP inh 1, pPAFAH FP inh 6, Rin1 Abl inh 5 and eLon inh -2.
`O=C(O)c1ccc(N=Nc2c(O)[nH]c3ccc(Br)cc23)cc1` gave PAFAH1B2 FP inh 33*, PAFAH1B3 inh 16, PAFAH2 FP inh 0, pPAFAH FP inh 4, Rin1 Abl inh 0 and eLon inh -2.
Screening O=C(O)CCC(C(=O)O)N1C(=O)C2C3CCC(C3)C2C1=O (stereo unspecified) returned Rin1 Abl inh -4 and eLon inh -21.
Screening C/C(=N/NC(=O)CN1CCN(S(=O)(=O)c2ccc(C)cc2)CC1)c1cccc(O)c1 returned PAFAH1B2 FP inh 25*, PAFAH1B3 inh 6, PAFAH2 FP inh -5, pPAFAH FP inh 4, Rin1 Abl inh -1 and eLon inh 6.
CC1CC(=O)Nc2ccccc2N1C(=O)COc1ccccc1C(N)=O (stereo unspecified) was read as Rin1 Abl inh 0 and eLon inh -4.
CCCCC(=O)NC(c1ccco1)c1cc(Cl)c2cccnc2c1O (stereo unspecified) was read as PAFAH1B2 FP inh 4, PAFAH1B3 inh 8, PAFAH2 FP inh 7, pPAFAH FP inh 29*, Rin1 Abl inh 2 and eLon inh 6.
`Cc1ccc(S(=O)(=O)N2CCOCC2)cc1C(=O)Nc1ccc2c(c1)OCCO2` gave PAFAH1B2 FP inh 0, PAFAH1B3 inh -3, PAFAH2 FP inh 5, pPAFAH FP inh -1, Rin1 Abl inh 0 and eLon inh 3.
S=c1[nH]nc(Cc2ccccc2)n1-c1ccc(Cl)cc1 was read as PAFAH1B2 FP inh 29*, PAFAH1B3 inh 7, PAFAH2 FP inh -4, pPAFAH FP inh 5, Rin1 Abl inh -1 and eLon inh -5.
